Test results: paper PMC4336329 (PLoS ONE, 2015)
Among all 310,000 compounds or so, about 14,000 (4.5%) showed an effect of 50% or more. Effects have a minus sign here. This is one part of a sample in which strong results are shown more often than they occur.

These molecules were tested against human ether-à-go-go-related gene (hERG) potassium channel (human, UniProt Q12809) (assay: primary screen, population patch clamp on CHO cells stably expressing hERG; higher = less effect of the substance).
Sequence of human ether-à-go-go-related gene (hERG) potassium channel (Q12809 whole entry, looked up): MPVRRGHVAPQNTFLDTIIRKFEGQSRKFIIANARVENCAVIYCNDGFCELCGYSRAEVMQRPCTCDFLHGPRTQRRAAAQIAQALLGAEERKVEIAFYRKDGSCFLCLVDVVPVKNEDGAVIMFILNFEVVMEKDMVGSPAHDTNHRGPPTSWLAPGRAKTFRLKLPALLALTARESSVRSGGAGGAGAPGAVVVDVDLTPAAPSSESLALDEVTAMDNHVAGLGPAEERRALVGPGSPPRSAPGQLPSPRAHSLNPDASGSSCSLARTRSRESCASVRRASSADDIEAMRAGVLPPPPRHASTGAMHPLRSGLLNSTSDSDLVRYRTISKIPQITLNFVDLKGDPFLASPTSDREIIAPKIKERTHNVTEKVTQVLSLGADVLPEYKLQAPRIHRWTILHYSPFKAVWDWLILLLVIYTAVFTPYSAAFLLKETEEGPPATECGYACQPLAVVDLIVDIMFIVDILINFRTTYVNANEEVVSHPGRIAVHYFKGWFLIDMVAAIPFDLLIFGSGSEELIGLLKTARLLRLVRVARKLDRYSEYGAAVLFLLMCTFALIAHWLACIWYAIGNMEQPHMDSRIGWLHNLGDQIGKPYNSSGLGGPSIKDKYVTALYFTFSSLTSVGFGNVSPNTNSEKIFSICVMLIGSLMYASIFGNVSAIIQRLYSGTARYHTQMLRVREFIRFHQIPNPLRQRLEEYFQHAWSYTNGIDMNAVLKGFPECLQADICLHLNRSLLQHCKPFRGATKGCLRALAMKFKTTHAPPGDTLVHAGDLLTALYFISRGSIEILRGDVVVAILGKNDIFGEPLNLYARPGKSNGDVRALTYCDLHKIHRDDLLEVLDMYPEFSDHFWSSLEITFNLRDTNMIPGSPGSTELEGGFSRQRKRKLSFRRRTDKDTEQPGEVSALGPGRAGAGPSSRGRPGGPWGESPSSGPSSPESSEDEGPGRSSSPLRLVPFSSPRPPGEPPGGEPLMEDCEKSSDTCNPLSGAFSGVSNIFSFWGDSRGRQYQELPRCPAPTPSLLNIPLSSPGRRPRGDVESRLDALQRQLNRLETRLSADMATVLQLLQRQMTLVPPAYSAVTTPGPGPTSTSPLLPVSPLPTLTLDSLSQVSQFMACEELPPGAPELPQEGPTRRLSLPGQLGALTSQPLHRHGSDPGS
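Further: peak tail current of the secondary pulse compared with the same well before compound.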

Structure (SMILES)	hERG current change (%, negative = inhibition) at 10uM [%]
Cc1ccc(CN2CCN(/N=C/c3ccc(C)s3)CC2)c(C)c1	-5.96
CCCc1cc(-n2cnc3ccccc32)n2c(nc3ccccc32)c1C#N	-50.1
CC(C)C[C@H](NC(=O)C1CC(=O)N(c2ccc(F)cc2)C1)C(=O)N1CCCCC1 (stereo partly drawn)	-0.716
COc1cccc(CN2CC=C(c3ccc(F)cc3)CC2)c1	-26.5
COC(=O)C1CCN(C(=O)c2sc3nc(-c4ccc(F)cc4)cn3c2C)CC1	-59.5
O=C(CNS(=O)(=O)c1ccc(F)cc1)N1CCN(c2ccc(F)cc2)CC1	-51.7
C/C(=N\NC(=O)c1cccc(S(=O)(=O)N2CCOCC2)c1)c1ccc(C)cc1	-3.88
O=C(Nc1cccc(S(=O)(=O)N2CCOCC2)c1)c1ccc2ccccc2n1	-1.59
C/C(N)=C(/C#N)C(=O)COC(=O)CC1CCCC1	-2.15
CC(C)C(=O)Nc1ccc(Sc2ccc(F)cc2)cc1	-3.48
CC(C)(C)c1ccc(S(=O)(=O)N(CCCN2CCOCC2)Cc2cccs2)cc1.O=C(O)C(=O)O	-33.4
Cc1cc(C(=O)CSc2ncccn2)c(C)n1-c1cccc(F)c1	-5.48
Cc1ccc2nc(NCCC(=O)O)nc(-c3ccccc3)c2c1	3.76
Cc1ccc(C)c(N2CC(C(=O)O)CC2=O)c1 (stereo not drawn)	-2.08
O=C(Nc1ccccc1N1CCN(C(=O)c2ccccc2)CC1)c1ccc2c(c1)OCO2	-60.7
Cc1nn(Cc2ccc(C(=O)NC3CCCCC3)o2)c(C)c1Br	-34.6
O=C(N/C(=C\c1ccccc1)C(=O)N1CCOCC1)c1ccco1	17.1
CC(=O)Nc1ccc(Sc2ncccc2C(=O)Nc2ccc(F)cc2)cn1	13.9
CCOC(=O)CCCn1nc(C)n2c(cc3sccc32)c1=O	-21.6
CCCCN1C(=O)C(C)=C(C)C1OCCc1ccc(OC)c(OC)c1 (stereo not drawn)	18.2
Cc1ccccc1NC(=S)N(CCN(C)C)C(C)c1cccnc1 (stereo not drawn)	-50.1
COc1ccccc1-n1c(O)c(C=NCCN2CCNCC2)c(=O)[nH]c1=O	14.4
CSCCC(NC(=O)c1ccccc1Cl)C(=O)N1CCCCCCC1 (stereo not drawn)	-6.4

Structure (SMILES)	hERG current change (%, negative = inhibition) at 10uM [%]
C/C(CC(=O)N(C(C)C)C(C)C)=N\NC(=O)COc1ccc(Cl)cc1Cl	-22.6
CN1CCN(CC(=O)Nc2c(C#N)cnn2-c2ccccc2)CC1	12.1
O=C(c1ccsc1)N1CCCC(N2CCN(c3cccc(C(F)(F)F)c3)CC2)C1 (stereo not drawn)	-64.2
CCN(Cc1ccccc1)C(=O)CSc1n[nH]c(N)n1	33.6
COc1ccc(-c2noc(CN3CCCCC3)n2)cc1OC	-1.49
CCn1cc(C(=O)N2CCCCC2)c(=O)c2cc(S(=O)(=O)N3CCC(C)CC3)ccc21	-18.4
Oc1ccc(N2CCN(CC(O)c3ccccc3)CC2)cc1 (stereo not drawn)	10.4
O=C(OCC(=O)N1CCN(C(=O)c2ccco2)CC1)c1ccccc1OCc1ccc(Cl)cc1	-35.3
Cc1ccc(C)c(N/C(N)=N/c2nc(C)cc(C)n2)c1	-34.2
CCn1ccnc1CN(C)C(=O)CCc1nnc(CCCc2ccccc2)o1	-7.7
Cc1cccc(N2CC(C)Cn3c2nc2c3c(=O)[nH]c(=O)n2C)c1 (stereo not drawn)	-0.757
CCOc1ccc(OCC)c(S(=O)(=O)NCc2ccccn2)c1	-1.02
CC(Sc1nc(NC(C)(C)C)nc(N(C)C)n1)C(=O)Nc1ccccc1 (stereo not drawn)	10.9
CCN1CCN(C(=O)CCc2nnc(CCCCc3ccccc3)o2)[C@@H](C)C1=O	16.5
CN(C(=O)c1nn(C)c2c1CSc1ccccc1-2)c1ccccc1Cl	3.14
CN1CCc2cc(Cl)c(O)cc2[C@@H](c2ccccc2)C1.Cl	-56
Cc1ccc(C(=O)NCCn2cc(SCC(=O)Nc3nnc(C)s3)c3ccccc32)cc1	-3.05
CCc1cccc(C)c1NC(=S)NCC(c1cccnc1)N1CCOCC1 (stereo not drawn)	-14.3
O=c1cc(CN2CCN(S(=O)(=O)c3ccccc3)CC2)nc2ccc(Cl)cn12	-56
CCOC(=O)c1c(NC(=S)Nc2ccccc2)sc(C)c1C	4.49
Cc1ccc(C)c(S(=O)(=O)Nc2cc(SCC(=O)O)c(O)c3ccccc23)c1	5.34
CN(C1CCCCC1)S(=O)(=O)c1ccccc1	-7.01
CC1=C(C(=O)Nc2ccccc2)C(c2ccco2)C(C#N)=C(SCC(N)=O)N1 (stereo not drawn)	-3.31

Structure (SMILES)	hERG current change (%, negative = inhibition) at 10uM [%]
O=C(/C=C/c1ccc(OC2CSC2)cc1)c1ccccc1	10.1
COc1cc(OC)cc(C(=O)NC(C)c2cnn(-c3ccccc3C)c2C)c1 (stereo not drawn)	-1.48
O=c1c2ccc([N+](=O)[O-])cc2ncn1CCOc1ccccc1	-8.16
CCOC(=O)C1CCN(C(=O)COc2ccc(N(C)S(=O)(=O)c3ccc(C)cc3)cc2)CC1	-57.7
CC1CCCN(C(=O)Cn2c3ccccc3c3nc4n(c(=O)c32)CCS4)C1 (stereo not drawn)	-3.59
Cc1cc2ccccc2n1CCNC(=O)c1cccs1	-0.757
Nc1nc2ccc(C(=O)Nc3ccccc3)cc2s1	7.6
c1ccc2c(c1)Nc1cc3ccccc3cc1S2	8.83
COc1ccc(CCNC(=O)C(=O)NCC2CCCO2)cc1OC (stereo not drawn)	3.13
Cc1cc(C)cc(-n2ncc3c2CCCC3NC(=O)c2csnn2)c1 (stereo not drawn)	-110
O=C(CNS(=O)(=O)c1ccc(Br)cc1)N1CCN(c2ccc(F)cc2)CC1	-56.5
CCc1ccc(OCC2NCCc3cc(OC)c(OC)cc32)cc1 (stereo not drawn)	-45.2
O=C(Cn1cnc2ccccc2c1=O)NC1CCCc2ccccc21 (stereo not drawn)	6.08
Cc1ccc(Cn2c(C)c3cnn(CC(=O)NC4CCCC4)c(=O)c3c2C)cc1	7.2
Cc1ccc(CN2CCN(Cc3cnc(N(C)C)s3)CC2CCO)o1 (stereo not drawn)	6.05
CCN(CCCNC(=O)CN1C(=O)COc2ccccc21)c1cccc(C)c1	-11.3
FC(F)(F)c1nnc2c(Sc3ccccc3)nc3ccc(Cl)cc3n12	12.2
O=C(CSc1nc(=O)n(CCCN2CCOCC2)c2c1CCCC2)Nc1ccc(F)c(F)c1	-58
CN1CCN(c2ccc(Cl)cc2NC(=O)c2ccc(S(=O)(=O)N(C)C)cc2)CC1	1.58
O=C(c1cc[n+]([O-])cc1)N1CCCC(N2CCN(c3cccc(C(F)(F)F)c3)CC2)C1 (stereo not drawn)	-6.27
CCn1c(=O)c(C(=O)NNC(=O)c2cccc(Cl)c2)c(O)c2ccccc21	32.4
CCn1c(SCC(=O)NC(=O)c2ccccc2OC)nc2ccccc21	-70.8
COc1ccc(F)c(CN2CCCC(CO)(Cc3cccc(Cl)c3)C2)c1 (stereo not drawn)	-30.6

Structure (SMILES)	hERG current change (%, negative = inhibition) at 10uM [%]
Brc1ccc2c(c1)OCCOCCOc1cc(Br)ccc1OCCOCCOCCO2	-4.86
CCOC(=O)C1CCN(C(=O)Nc2ccc3oc(C)nc3c2)CC1	7.35
Cc1ccccc1NNC(N)=S	5.65
COc1ccc(N2CCc3c(C)nc4c(OC)cc(OC)cc4c32)cc1	-75
COc1ccc(CCNC(=O)C2CC3Cn4c(nc5ccccc54)C3N2c2ccccc2)cc1 (stereo not drawn)	-7.57
COc1cccc(OC)c1C(=O)Nc1ccc(N2CCCC2)cc1	7.52
O=C(NCCCn1ccnc1)c1nn2c(C(F)(F)F)cc(-c3ccc(Br)cc3)nc2c1Cl	-65.7
Clc1ccc2[nH]c3c(NCC4CCCO4)ncnc3c2c1 (stereo not drawn)	-16.2
Cc1cc(C)nc(SCc2nnc(SCc3ccc([N+](=O)[O-])cc3)n2Cc2ccco2)n1	-80.6
Cc1ccc(O)c(C(CC(=O)N2CCCC2)c2ccccc2)c1 (stereo not drawn)	-18.9
O=C(NCCN1C(=O)S/C(=C\c2ccccc2F)C1=O)C1CCN(S(=O)(=O)c2cccs2)CC1	-57.2
c1nc(Nc2ccc(N3CCOCC3)cc2)c2ccsc2n1	-7.59
O=C(CCC1CCCCC1)N1CCN(Cc2ccc3c(c2)OCO3)CC1	-67.2
COc1cc(C(=O)NCC(=O)NC(C)c2ccc(-n3ccnc3)cc2)cc(OC)c1OC (stereo not drawn)	-3.06
COc1ccc(CCn2c(N)c(C(=O)NCc3ccco3)c3nc4ccccc4nc32)cc1	0.65
Cc1oc(-c2cc(F)ccc2F)nc1CN1CCC(C(=O)N2CCOCC2)CC1	-42.8
O=S(=O)(NC1CCCCCC1)c1cccc2cccnc12	5.29
CC(OC(=O)CNC(=O)c1ccco1)C(=O)Nc1ccc(Cl)cn1 (stereo not drawn)	-11.4
O=c1c2ccccc2nc(SCCN2CCCCC2)n1CCc1ccccc1	-71.7
CN(C)c1ccc(C(CNC(=O)c2ccccc2F)c2c[nH]c3ccccc23)cc1 (stereo not drawn)	-8.6
Cc1ccc(NCCC(=O)c2ccc(Br)cc2)cc1	0.444
